RXFP1 ag: qHTS Assay for Agonists of the Relaxin Receptor RXFP1. HEK293T-RXFP1 cAMP TR-FRET, 30 min; response scale: percent of porcine relaxin response, buffer zero. Potency, µM (series often up to 57.5 µM), inactives show at the highest dose activation, most hits filed as activators. 370,000 tested, 0.3% active. AID 2676, 2010; active means well fitted activation curve with a large enough effect; inconclusive means small, poorly fitted or top-dose-only effect; further: potency means the concentration at half of the fitted maximal effect; nearly all actives have a fitted effect of over 60% in size
Target sequence (Q9HBX9 whole entry, looked up): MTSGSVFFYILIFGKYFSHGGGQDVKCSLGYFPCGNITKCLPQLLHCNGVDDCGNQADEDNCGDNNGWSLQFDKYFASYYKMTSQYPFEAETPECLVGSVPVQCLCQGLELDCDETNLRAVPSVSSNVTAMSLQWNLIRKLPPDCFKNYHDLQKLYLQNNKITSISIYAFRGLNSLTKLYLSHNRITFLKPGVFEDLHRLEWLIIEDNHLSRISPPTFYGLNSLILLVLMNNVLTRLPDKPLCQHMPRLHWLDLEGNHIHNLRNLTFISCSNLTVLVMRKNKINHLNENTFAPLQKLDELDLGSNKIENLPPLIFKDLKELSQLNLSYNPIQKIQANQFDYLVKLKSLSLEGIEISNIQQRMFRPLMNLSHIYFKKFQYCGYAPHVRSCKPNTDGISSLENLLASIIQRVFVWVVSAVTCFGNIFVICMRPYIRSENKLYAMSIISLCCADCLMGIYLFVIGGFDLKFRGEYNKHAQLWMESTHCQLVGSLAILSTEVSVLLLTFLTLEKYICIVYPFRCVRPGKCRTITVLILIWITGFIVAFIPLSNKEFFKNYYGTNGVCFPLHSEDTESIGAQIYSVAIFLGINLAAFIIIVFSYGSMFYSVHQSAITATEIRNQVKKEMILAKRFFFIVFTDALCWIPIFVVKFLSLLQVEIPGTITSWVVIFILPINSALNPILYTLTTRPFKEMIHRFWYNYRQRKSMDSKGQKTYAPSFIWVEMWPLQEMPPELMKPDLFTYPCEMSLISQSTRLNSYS
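HEK293T cells stably expressing RXFP1 were pretreated with the PDE4 inhibitor Ro 20174, exposed to compounds for 30 min at 37C, lysed, and cAMP was read by TR-FRET. Data normalized to buffer (basal) and 29 nM porcine relaxin (100%).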
KCNH2 3.1 block: qHTS for Inhibitors of KCHN2 3.1: Mutant qHTS; 340,000 tested, 0.95% active; Potassium voltage-gated channel subfamily H member 2, brain isoform KCNH2 3.1 (human); activity change, % (tested at about 1.8 µM); U2OS KCNH2 3.1, thallium flux FluxOr; hits give low values; AID 720553, 2013;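 active means maximum activity change below -70%; inconclusive means maximum activity change from -70% to -50%; inactive means maximum activity change above -50%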;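 further: thallium influx rate constant from kinetic fluorescence after stimulation buffer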
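Thallium flux via FluxOr fluorescence (Red40 quencher, 45 min loading) in U2OS cells virally expressing the KCNH2 3.1 isoform (1.77 x 10^8 /mL virus, overnight at 37 C). Rate constants from 2-min kinetic reads post-stimulation, normalised to positive and negative controls.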
RXFP1 antagonist: qHTS Assay for Antagonists of the Relaxin Receptor RXFP1; Relaxin receptor 1 (Homo sapiens), Q9HBX9; HEK293-RXFP1, relaxin-stimulated cAMP HTRF, 30 min; hits give low values; activity change, negative = inhibition, % at 57.5 µM; 350,000 tested, 0.59% active; AID 1259400, 2018;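 active means activity change of -60% or lower, but not beyond a set lower limit; inconclusive means change between -60% and -40%, or beyond the set limit; inactive means change above -40%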
Akt phos inh: HTS Assay for Inhibitors of Akt Phophorylation: Primary Screen; Neuro2A IGF-stimulated pAkt S473 HTRF, 20 min; hits give low values; activity change, % for hits at 50 µM; 360,000 tested, 0.32% active; AID 651550, 2012; in the data active means activity change below about -80%; inconclusive means mostly about -51% to -80%
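Single-point screen (50 µM final compound) in Neuro2A cells stimulated 20 min with 6 nM IGF at 37 deg C. After lysis, Ser473-phosphorylated Akt read by HTRF (ex 330 nm, em 615/665 nm) as the 665/615 ratio.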
hERG WT inh: qHTS for Inhibitors of KCHN2 3.1: Wildtype qHTS; Voltage-gated inwardly rectifying potassium channel KCNH2 (Homo sapiens), Q12809; U2OS, BacMam KCNH2, thallium flux FluxOr; hits give low values; activity change, % at 1.84 µM; 340,000 tested, 0.37% active; AID 720551, 2013;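 active means maximum activity change below -70%; inconclusive means maximum activity change between -70% and -50%; inactive means maximum activity change above -50%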
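U2OS cells were transduced with wild-type KCNH2 virus (2.03 x 10^8 / mL) for 4 h at room temperature, then cultured overnight at 37 C. Thallium flux was read with FluxOr dye. Rate constants were normalized to DMSO controls.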
* = called active by the depositor; i = inactive; ? = inconclusive; / = no result given. This is a sample that favours compounds with a hit; in the whole collection about 1.7% have one here. On the % scale 0 is the no-effect control and ±100 the full control effect.

SMILES	RXFP1 ag	KCNH2 3.1 block	RXFP1 antagonist	Akt phos inh	hERG WT inh
CCCS(=O)(=O)N1CCC(C(=O)NC2CCC(C)CC2)CC1 (stereo not drawn)	-1.2%	-0.6	2.3	/	-11.9
O=[N+]([O-])c1ccc(C(O)CN2CCN(C/C=C/c3ccccc3)CC2)cc1 (stereo not drawn)	14.7%	-112.7*	-6.7	i	-93.7*
CCc1cc2c(=O)n(Cc3ccco3)c(SCC(=O)N3CCCc4ccccc43)nc2s1	2.7%	-77.4*	-1.2	i	-8.4
CCc1noc(C)c1C(=O)Nc1nc(-c2ccc(NC(C)=O)cc2)cs1	0.1%	-3.9	-4.5	i	-5.9
COc1cc(/C=N/NC(=O)CC2(C)OCCCO2)ccc1OCc1ccc(Cl)cc1Cl	0.4%	16.1	-11.7	i	2.4
CCCCCCCc1c(C#N)c(N)[nH]c(=S)c1C#N	7.0%	-6.9	-18.0	i	1.8
COc1ccc(-c2oc(NC(=O)c3ccc(C)cc3)c(C#N)c2-c2ccc(OC)cc2)cc1	2.7%	-7.0	-10.4	i	0.7
COCCn1c(=O)[nH]c2cc(C(=O)N3CCN(c4cc(C)ccc4C)CC3)ccc2c1=O	-2.2%	-80.4*	-5.9	i	-2.6
Cc1ccc(C)c(N2CCN(C(=O)c3ccc4c(=O)n(CCc5ccccc5)c(=O)[nH]c4c3)CC2)c1	-0.5%	/	/	/	/
CC(C)(C)c1[nH]nc2c1C(c1ccccc1OC(=O)N1CCOCC1)C(C#N)=C(N)O2 (stereo not drawn)	0.2%	-14.0	5.2	i	2.2
CS(=O)(=O)N(CCc1ccccc1)CC(=O)Nc1ccc2c(c1)OCO2	-0.1%	-2.3	-10.5	-104.7%*	-2.1
O=C(NCCCn1ccnc1)c1ccc(Cl)s1	-1.2%	10.3	0.1	i	-10.1
O=[N+]([O-])c1ccc(NC2CCN(Cc3ccccc3)CC2)c([N+](=O)[O-])c1	0.2%	-96.5*	4.0	i	-74.2*
Cc1ccc(-n2[nH]c(C)c(/C=N/Nc3ccc([N+](=O)[O-])cc3[N+](=O)[O-])c2=O)cc1	-1.0%	2.0	-73.9*	i	-2.6
CCOc1ccc(C(=O)N2CCN(c3cccc(C)c3C)CC2)cc1	2.9%	-74.0*	-3.6	i	9.8
CCCCCCC(=O)Nc1c2c(nc3ccccc13)N(C)CC2	4.4%	-95.5*	-2.6	i	-101.3*
Cc1ccccc1NC(=O)CCN1CCN(C)CC1	0.4%	-32.3	8.5	i	2.5
CCOc1cc(CNCCCN2CCOCC2)ccc1OCC(=O)Nc1cccc2ccccc12	1.7%	-8.1	-7.7	i	13.4
CCC(C)S(=O)(=O)c1oc(-c2cccs2)nc1S(=O)(=O)c1ccccc1 (stereo not drawn)	0.5%	/	-78.8*	/	/
COC(=O)c1sccc1NC(=O)c1c(-c2ccccc2)noc1C	-1.2%	-73.6*	-9.2	i	-0.2
Cc1c(NS(=O)(=O)c2ccccc2F)c(=O)n(-c2ccccc2)n1C	-0.8%	-1.5	14.8	i	-8.5
CCN(CC)c1ccc(N2C(=O)CSC2=S)cc1	-0.9%	-4.7	-14.5	i	2.3
Cc1cc(OC(C)C(=O)N(Cc2ccco2)Cc2ccccc2F)cc(C)c1Cl (stereo not drawn)	-5.5%	/	-71.9*	/	/
COc1cc(OC)c(OC)cc1CN1CCN(C(=O)CC(C)C)CC1	1.0%	0.9	-14.0	i	-8.3
CCC1(CC)NC(=O)N(CC(=O)OCC(=O)Nc2sccc2C#N)C1=O	2.6%	/	-0.6	i	15.6
SMILES	RXFP1 ag	KCNH2 3.1 block	RXFP1 antagonist	Akt phos inh	hERG WT inh
Cc1cc(-c2ccccc2)nc2c(Br)c(C(=O)O)nn12	/	-82.2*	-3.9	i	-4.8
Cn1c(SCC(=O)Nc2ccccc2Oc2ccccc2)nnc1C1CC1	1.1%	0.5	3.6	i	-110.0*
COc1ccc(NC(C)=O)cc1S(=O)(=O)N1CCN(C/C=C/c2ccccc2)CC1	-0.4%	-73.3*	2.0	i	12.4
Cc1ccc(-c2csc(NC(=O)c3ccc4c(=O)n5c(nc4c3)CCCCC5)n2)cc1	1.3%	-10.3	13.6	i	-76.6*
COC(=O)c1[nH]c(C)c(/C(O)=C2\C(=O)C(=O)N(CCN(C)C)C2c2ccc(OC)cc2)c1C (stereo not drawn)	4.8%	/	/	/	/
CC(=O)OCCNc1cc(Sc2nc3ccccc3[nH]2)c2nonc2c1[N+](=O)[O-]	4.6%	-20.5	-77.7*	i	-1.0
O=C(NCc1ccccn1)C(=O)N/N=C/c1ccc2c(c1)OCO2	-0.6%	-106.0*	2.3	i	-6.7
O=C(Nc1c(-c2ccccc2)nc2sccn12)c1ccccc1	-0.4%	-33.5	-7.4	-106.1%*	-7.0
CCOC(=O)C1C(=O)CC(C)(O)C(C(=O)OCC)C1/C=C/c1ccccc1 (stereo not drawn)	1.5%	-106.0*	/	i	-1.4
C=C1C(=C/C=C2\CCC[C@]3(C)[C@@H]([C@H](C)/C=C/[C@@H](O)C4CC4)CC[C@@H]23)C[C@@H](O)C[C@@H]1O	/	/	-72.3*	/	/
Cc1ccc(Sc2ccc(CN3CCCC3)cc2[N+](=O)[O-])cc1	-2.4%	-92.5*	-5.2	i	17.2
Oc1ccc(/C=N/n2c(-c3ccco3)csc2=Nc2cccnc2)c(O)c1	0.0%	-2.1	-61.5*	i	9.4
O=C(COc1cccc2ccccc12)Nc1cc(Cl)ccc1C(=O)O	1.5%	1.6	-81.0*	i	20.0
CCCCCCCc1nc2c(=O)n(C)c3ccccc3c2o1	0.2%	-2.6	-1.5	/	1.3
Cc1noc(/C=C/N(C)C)c1S(=O)(=O)N(C)Cc1ccc(F)cc1	1.7%	-198.6*	-6.3	i	-133.6*
O=C(CSc1nnc(COc2ccccc2)o1)c1ccccc1	-0.1%	-98.9*	-20.1	i	5.0
O=C(COc1cccc2ccccc12)Nc1ccc(Cl)cc1C(=O)O	1.6%	-4.6	-10.2	i	-19.9
CC(C)Oc1ccc(C(=O)OC(C)C(=O)NC2CCCCC2C)cc1 (stereo not drawn)	-2.2%	-1.3	-1.0	i	4.8
O=[N+]([O-])c1ccccc1-c1ccc(C(=S)N2CCN(c3ccccc3)CC2)o1	-4.2%	12.1	-2.8	i	-16.1
Cc1cc(=O)oc2cc(OCC(=O)N3CCN(c4ccccc4)CC3)c(Cl)cc12	4.6%	0.6	-12.8	i	-7.5
Cc1ccc(NCCC(=O)c2cccs2)cc1Cl	-0.2%	-36.6	-18.0	i	-2.6

Compound activity from PubChem.
